Results on 40 molecules are retold here after PubChem BioAssay (NCI).

Compounds without any hit were thinned out: in the full panel of roughly 83,000, 20% have a hit.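 Cell lines were cultured in 96-well plates, exposed to a single compound concentration, and assessed for percent growth 48 hours later.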 Active and inactive are the calls of the source. Rule for the calls: active = growth percent below 10; inactive = the rest.

The test concerns HL-60(TB) leukemia. Nature of the test: NCI-60 one-dose screen, 48 h (100 = growth as untreated, 0 = no growth, -100 = all killed). To be noted: 10 µM unless noted.
For the molecule `COc1ccc(/C=C(\C#N)C(=O)Nc2cccc(Nc3nc(SC)nc(-c4cccc([N+](=O)[O-])c4)c3C#N)c2)cc1OC`, the growth was 95% (inactive).
Consider `COc1ccc(Cl)cc1Nc1nc(C(F)(F)F)ccc1C(=O)N/N=C/c1ccc(N(C)C)cc1`, for which the growth is 85.4% (inactive).
Next, `N#Cc1c(N)nc(-c2cc(F)cc(C(F)(F)F)c2)nc1-c1ccccc1F`: 92.8% (inactive); `Cc1c(Cl)cccc1C(=O)Nc1nc2c(s1)CN(C(=O)c1ccc(C(F)(F)F)cc1)CC2`: -21.8% (active).
With `NNC(=O)c1ccccc1N`, the growth is 122% (inactive).
Next, `CCCCOc1nc2ccc(Cl)cc2cc1/C=C/C(=O)/C=C1/CC(c2cc3cc(Cl)ccc3nc2OCCCC)Nc2ccccc2N1` (stereo not given): 101% (inactive).
Next, `C[C@H]1[C@H](C)CC[C@]2(C(=O)OCCCC[P+](c3ccccc3)(c3ccccc3)c3ccccc3)CC[C@]3(C)C(=CC[C@@H]4[C@@]5(C)CC[C@H](OC(=O)C(Cl)Cl)C(C)(C)[C@@H]5CC[C@]43C)[C@H]12`: -54.3% (active).
Consider `COc1ccc(C(=O)c2cc(F)c(F)c(OC)c2F)cc1OC(=O)CCl`, for which the growth is 11.7% (inactive).
To `Cc1ccc(S(=O)(=O)c2ccccc2)cc1` belongs 12.8% (inactive).
Take `Cc1nc2sc(C(=O)Nc3cccc4ccccc34)c(N)c2cc1C(=O)c1ccccc1`: the growth is -50.6% (active).
Next, `N#Cc1ccc(C2C3=C(CCCC3=O)OC3=C2C(=O)c2ccccc2C3=O)cc1` (stereo not given): -21.4% (active).
Next, `CCN(CC)CCn1c2ccc(O)cc2c2sc3cc(O)ccc3c(=O)c21`: 38% (inactive); `CC(=O)c1nn(-c2ccc(C)cc2)cc1C(=O)c1cc2c(ccc3ccccc32)oc1=O`: 104% (inactive).
To `COc1ccc(OC)c2c1CCC1(C2)NC(=O)NC1=O` (stereo not given) belongs 111% (inactive); to `Oc1ccc([S+](c2ccc(O)cc2)c2ccc(O)cc2)cc1`, 110% (inactive).
Turning to `COS(=O)(=O)CCN(CCOS(C)(=O)=O)S(C)(=O)=O`, the growth was 82.9% (inactive).
Next, `CNC(=O)c1cc(Oc2ccc3nc(Nc4ccc(Cl)c(C(F)(F)F)c4)ccc3c2)ccn1`: 62.6% (inactive).
To `CCOC(=O)C1=C(C)N2C(=NC3=C(CCCC/C3=C\c3ccccc3)C2c2ccccc2)S1` (stereo not given) belongs 101% (inactive); to `CC1CCN(C(=O)OCc2nc3nc(Cl)nc(N4CCOCC4)c3[nH]2)CC1`, -43.5% (active).
Next, `COc1cc(OC)c(Cl)cc1N`: 131% (inactive).
`COc1cc2c(cc1OC)-c1ccc3cc4c(cc3c1N(CCCN1CCCCC1)C2)OCO4`: the growth was 37.1% (inactive).
To `CCCCC1(O)CCCCC1` belongs 99.1% (inactive); to `NNC(=O)Cc1ccccc1`, 73.1% (inactive).
Next, `Nc1nc(-c2cccc3ccccc23)cc2ccccc12`: -48.5% (active); `C(=C\c1nccc2c1[nH]c1ccccc12)/c1ccccc1`: 55.5% (inactive).
Turning to `CCCCNNC(=O)c1ccc(Br)cc1`, the growth was 18.3% (inactive).
Next, `O=C(CSc1nnc(-c2cccnc2SCc2ccccc2)o1)Nc1nc(Cl)cc(Cl)n1`: 98.3% (inactive); `Cn1cc(-c2nonc2-c2c[nH]c3ccccc23)c2cccnc21`: 4.76% (active).
Turning to `Oc1ccc(-c2[nH]c3ccccc3c2-c2nc3ccccc3o2)cc1`, the growth is 80.8% (inactive).
Regarding `O=CC(OC(=O)c1ccccc1)C(OC(=O)c1ccccc1)C(COC(c1ccccc1)(c1ccccc1)c1ccccc1)OC(=O)c1ccccc1` (stereo not given), the growth was -12.3% (active).
Next, `Nc1cccc(-c2nc3sccn3c2-c2ccnc(NCCCNS(=O)(=O)c3ccc(C(F)(F)F)cc3)n2)c1`: -18.5% (active).
To `COC(=O)[C@H](C)NC(=O)NC(=O)NC(=O)CI` belongs -51% (active).
Take `CC1(C)C(=O)/C(=C\c2ccco2)C[C@]2(C)[C@H]3CC[C@@H]4[C@@H](C(=O)/C=C/c5ccco5)CC[C@@]4(C)[C@]3(C)CC[C@@H]12`: the growth is 81.6% (inactive).
Turning to `CCC(=O)Oc1ccc2ccccc2c1`, the growth was 103% (inactive).
Next, `O=C1CCNC1`: 103% (inactive); `O=C1CCCC1[n+]1ccccc1` (stereo not given): 88.1% (inactive); `S=C1N(c2ccccc2)CN(C2CCCCC2)CN1c1ccccc1`: 96.1% (inactive).
To `O=C(Nc1ccc(-n2cc(-c3ccncc3)c(-c3ccc(Cl)c(O)c3)n2)cc1)Nc1cc(C(F)(F)F)cc(C(F)(F)F)c1` belongs 2.94% (active).
Next, `COC(=O)[C@]12CC[C@@H](C(C)=O)[C@@H]1[C@H]1CC[C@@H]3[C@@]4(C)C/C(=C/c5cccnc5)C(=O)C(C)(C)[C@@H]4CC[C@@]3(C)[C@]1(C)CC2`: -2.67% (active); `CN(C)c1ccc(/C=C2/C=C(c3ccccc3)OC2=O)cc1`: 4.38% (active).
